“And” between values parts separate entries of the source, which are not always exact repeats. Identical values can stand only once. Results filed as inconclusive are left out. The source made the active and inactive calls. Unless noted, the call rests on the fitted dose curve; in most records, active means well fitted curve in the direction sought with a large enough effect in the repeat runs; inconclusive means weak or mixed curves; inactive means no such curve, though single readings can be large; an effect the other way counts as inactive or inconclusive.
Columns and labels:
[1] = target: Thyrotropin receptor (Homo sapiens) (UniProt P16473); test: qHTS assay to identify small molecule agonists of the thyroid stimulating hormone receptor (TSHR) signaling pathway (AID 1224843; calls by dose curve; further: nearly all actives have a fitted effect of over 45% in size)
Summary of the method: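 Agonist activity read as cAMP rise via d2/cryptate HTRF competition, 1 h room-temperature detection, in HEK293 cells expressing TSHR. Fifteen-point titrations, each run in triplicate, with a 30 min room-temperature incubation beforehand.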

[2] = qHTS assay to identify small molecule agonists of the hypoxia (HIF-1) signaling pathway - cell viability counter screen (AID 1224844; calls by dose curve; further: nearly all actives have a fitted effect of over 50% in size; further: potency means the concentration at half of the fitted maximal effect)
Summary of the method: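 In this counter screen, HRE-bla ME-180 cell viability after 17 hrs of compound exposure at 37C was read by CellTiter-Glo luminescence, multiplexed with the beta-lactamase reporter measurement.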

[3] = qHTS assay to identify small molecule agonists of H2AX (AID 1224845; active means well fitted activation curve with a large enough effect in the signal ratio in the repeat runs, not every such curve was filed as active; the % refers to the signal ratio)
Summary of the method: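 Phospho-H2AX Ser139 measured by HTRF (ex 320 nm; em 665 and 620 nm) after 24 hr antibody incubation. Compounds, 15 concentrations, 0.76% DMSO, were applied to CHO-K1 cells for 3hr at 37C before lysis.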

[4] = qHTS assay to identify small molecule agonists of H2AX - cell viability counter screen (AID 1224847; calls by dose curve; further: nearly all actives have a fitted effect of over 30% in size; further: potency means the concentration at half of the fitted maximal effect; on activity change, negative = cytotoxicity: top concentration of the series differs between compounds)
Summary of the method: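 Compounds tested at 15 concentrations were incubated 3 hr at 37C with wild-type CHO-K1 cells; cellular ATP-based luminescence (CellTiter-Glo) indicated viability.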

[5] = qHTS assay to identify small molecule antagonists of the estrogen related receptor (ERR) signaling pathway from Tox21 library (AID 1224848); further: nearly all actives have a fitted effect of over 50% in size; further: potency means the concentration at half of the fitted maximal effect
Summary of the method: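 Luciferase luminescence (ONE-Glo, 30 min room temperature) was the read-out. Cells of the NTP-supplied ERR line, 2,000 per well, were given 6 h at 37 C before compound addition in DMSO and 18 h exposure at 37 C.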

[6] = qHTS RealTime-Glo MT Cell Viability Assay in HepG2 cells - 24 hour (AID 1224867); further: nearly all actives have a fitted effect of over 50% in size; further: potency means the concentration at half of the fitted maximal effect
Summary of the method: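 Cells + NanoLuc/prosubstrate dispensed (600 cells/well) → 5 h at 37 C/5% CO2 → compounds in DMSO transferred → 40 h incubation at 37 C, luminescence read at 0, 8, 16, 24, 32, 40 h.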

[7] = qHTS RealTime-Glo MT Cell Viability Assay in HEK293 cells - 32 hour (AID 1224868); further: nearly all actives have a fitted effect of over 50% in size; further: potency means the concentration at half of the fitted maximal effect; on activity change, negative = cytotoxic: top concentration of the series differs between compounds
Summary of the method: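 Tox21 10K qHTS, HEK293, 600 cells/well, RealTime-Glo reagent co-dispensed with cells; 5 h preincubation, compound by pintool, 37 C, luminescence at 0–40 h.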

[8] = A CellTox Green Cytotoxicity Assay to monitor cytotoxicity in HEK293 cells - 0 hour (AID 1224869); further: nearly all actives have a fitted effect of over 50% in size
Summary of the method: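 Real-time, in one plate: 600 HEK293 cells/well with dead-cell DNA dye, pinned compound after 5 h, 37 C incubation over 40 h; viable cells give no appreciable fluorescence.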

[9] = qHTS assay to identify small molecule agonists of the hypoxia (HIF-1) signaling pathway (AID 1224846; active means well fitted activation curve with a large enough effect in the signal ratio in the repeat runs, not every such curve was filed as active; the % refers to the signal ratio)
Summary of the method: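 ME-180 HRE-bla reporter cells; compounds in DMSO, 17 h at 37C; read-out beta-lactamase via CCF4-AM FRET.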

[10] = qHTS assay to identify small molecule agonists of the estrogen related receptor (ERR) signaling pathway from Tox21 library (AID 1224849; calls by dose curve; further: nearly all actives have a fitted effect of over 15% in size); conditions: ERR reporter cell line, ONE-Glo luciferase, 18 h; at 92.4 µM (top of the series) unless noted
Summary of the method: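 Luciferase activity in ERR pathway reporter cells served as the agonist readout; exposure lasted 18 h at 37 C, with ONE-Glo detection after 30 min at room temperature.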
On the % scale 0 is the no-effect control and ±100 the full control effect.

Thyrotropin receptor (Homo sapiens), sequence (P16473 whole entry, looked up): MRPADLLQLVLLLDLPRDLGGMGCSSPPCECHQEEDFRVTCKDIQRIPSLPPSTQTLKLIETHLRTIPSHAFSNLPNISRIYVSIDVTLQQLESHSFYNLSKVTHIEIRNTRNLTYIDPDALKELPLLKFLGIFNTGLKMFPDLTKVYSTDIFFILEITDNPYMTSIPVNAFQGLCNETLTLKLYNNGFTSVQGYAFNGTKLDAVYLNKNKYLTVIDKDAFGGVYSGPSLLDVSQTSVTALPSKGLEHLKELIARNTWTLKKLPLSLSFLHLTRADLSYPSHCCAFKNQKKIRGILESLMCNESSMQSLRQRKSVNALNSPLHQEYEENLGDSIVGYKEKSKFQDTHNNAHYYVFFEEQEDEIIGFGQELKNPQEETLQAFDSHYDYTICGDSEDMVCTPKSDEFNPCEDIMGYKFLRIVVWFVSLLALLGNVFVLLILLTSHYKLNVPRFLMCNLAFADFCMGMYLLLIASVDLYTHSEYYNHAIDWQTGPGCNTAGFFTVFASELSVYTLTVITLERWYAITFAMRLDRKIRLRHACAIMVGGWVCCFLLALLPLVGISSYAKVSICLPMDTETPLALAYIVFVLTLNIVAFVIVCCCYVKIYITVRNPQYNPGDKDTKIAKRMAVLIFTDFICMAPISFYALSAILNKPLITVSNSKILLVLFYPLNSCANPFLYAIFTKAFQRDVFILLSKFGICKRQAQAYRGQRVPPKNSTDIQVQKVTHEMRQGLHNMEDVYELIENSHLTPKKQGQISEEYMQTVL

O=C(O)c1ccccc1OP(=O)(O)O
inactive: Potency [1] | Potency [2] | outcome [3] | Potency [4] | Potency [5] | Potency [6] | Potency [7] | Potency [8]

CN1CCC(=C2c3ccccc3CC(=O)c3sccc32)CC1
inactive: Potency [1] | Potency [2] | outcome [3] | Potency [7] | Potency [8]

O=C(O)CCCc1ccccc1
inactive: Potency [1] | Potency [2] | outcome [3] | Potency [5] | Potency [6] | Potency [7] | Potency [8]

COc1nc(N)nc2c1ncn2[C@@H]1O[C@H](CO)[C@@H](O)[C@@H]1O
inactive: Potency [1] | Potency [2] | outcome [9] | Potency [4] | Potency [5] | Potency [8]

Nc1nc2c(ncn2COC(CO)CO)c(=O)[nH]1
inactive: Potency [1] | Potency [2] | outcome [3] | Potency [4] | Potency [8]

CC(C(=O)O)c1ccc(CC2CCCC2=O)cc1 (configuration not stated)
inactive: Potency [1] | Potency [2] | outcome [3] | Potency [4] | Potency [6] | Potency [7] | Potency [8]

NCCCNCCSP(=O)(O)O
inactive: activation [1] 0.0403% [at 8.39 µM] | activity change, negative = cytotoxicity [2] 6.46% [at 6.97 µM] | activation (H2AX phosphorylation) [3] -3.9% [at 14 µM] | activity change, negative = cytotoxicity [6] 1.03% [at 6.97 µM] | cytotoxicity [8] -8.49% [at 6.97 µM]

CCOC(=O)Nc1ccc(NCc2ccc(F)cc2)nc1N
inactive: Potency [1] | Potency [2] | outcome [3] | Potency [4] | activity change, positive = activation [10] -17.8% [at 42.5 µM] | Potency [6] | Potency [7] | Potency [8]

O=C(CCCN1CCN(c2ccccn2)CC1)c1ccc(F)cc1
inactive: Potency [1] | Potency [2] | outcome [3] | Potency [5] | Potency [6] | Potency [8]

C[C@](N)(Cc1ccc(O)cc1)C(=O)O
inactive: activation [1] -7.31% [at 8.39 µM] | activity change, negative = cytotoxicity [2] 3.27% [at 6.97 µM] | activation (H2AX phosphorylation) [3] -0.087% [at 14 µM] | activity change, negative = cytotoxicity [4] 2.42% [at 14 µM] | activity, negative = inhibition [5] 3.87% [at 8.39 µM] | activity change, negative = cytotoxicity [6] 0.0825% [at 6.97 µM] | activity change, negative = cytotoxic [7] 1.02% [at 6.97 µM] | cytotoxicity [8] 5.11% [at 6.97 µM]

CCN1CCC[C@H]1CNC(=O)c1c(O)c(Cl)cc(Cl)c1OC
inactive: Potency [1] | Potency [2] | outcome [3] | Potency [4] | Potency [6] | Potency [7] | Potency [8]

CCOC(=O)c1c(C)n(C)c2ccc(O)cc12
inactive: Potency [1] | Potency [2] | outcome [9] | Potency [4] | Potency [5] | activity change, positive = activation [10] -9.16% [at 42.5 µM] | Potency [6] | Potency [7] | Potency [8]

NS(=O)(=O)c1cc(C(=O)O)cc(N2CCCC2)c1Oc1ccccc1
inactive: Potency [1] | Potency [2] | outcome [3] | Potency [5] | activity change, positive = activation [10] 0.186% [at 42.5 µM] | Potency [6] | Potency [7] | Potency [8]

Oc1ccc(C2CNCCc3c2cc(O)c(O)c3Cl)cc1 (configuration not stated)
inactive: Potency [1] | Potency [2] | outcome [9] | Potency [4] | Potency [7] | Potency [8]

CCN(Cc1ccncc1)C(=O)C(CO)c1ccccc1 (configuration not stated)
inactive: Potency [1] | Potency [2] | outcome [3] | Potency [6] | Potency [7] | Potency [8]

c1cnc(N2CCN(Cc3ccc4c(c3)OCO4)CC2)nc1
inactive: Potency [1] | Potency [2] | outcome [3] | Potency [4] | Potency [6] | Potency [7] | Potency [8]

CN(C)CCCN1c2ccccc2CCc2ccc(Cl)cc21
inactive: Potency [1] | Potency [8]
active: Potency [2] 49 µM | Potency [4] 113 µM | Potency [5] 68.6 µM | Potency [6] 49 µM and 23.9 µM | Potency [7] 34.7 µM and 21.3 µM

COc1ccccc1OCC(O)CN1CCN(CC(=O)Nc2c(C)cccc2C)CC1 (configuration not stated)
inactive: Potency [1] | Potency [2] | outcome [3] | Potency [4] | Potency [6] | Potency [7] | Potency [8]

c1ccc([C@H]2CN3CCSC3=N2)cc1
inactive: Potency [1] | Potency [2] | outcome [3] | Potency [4] | Potency [7] | Potency [8]

Nc1ccc(S(=O)(=O)Nc2ccnn2-c2ccccc2)cc1
inactive: Potency [1] | activity change, negative = cytotoxicity [2] -2.16% [at 15.8 µM] | outcome [3] | Potency [4] | activity change, negative = cytotoxicity [6] 1% [at 15.8 µM] | activity change, negative = cytotoxic [7] 5.86% [at 15.8 µM] | cytotoxicity [8] 1.17% [at 15.8 µM]

NCCc1cnc[nH]1
inactive: Potency [1] | Potency [2] | outcome [3] | Potency [4] | Potency [6] | Potency [8]

Cc1cc(O)cc2c1O[C@](C)(CCC[C@H](C)CCC[C@H](C)CCCC(C)C)CC2
inactive: Potency [1] | Potency [2] | outcome [9] | Potency [4] | Potency [5] | activity change, positive = activation [10] 6.7% [at 42.5 µM] | Potency [6] | Potency [7] | Potency [8]

COC(=O)[C@@H](N)Cc1ccc(O)c(O)c1
inactive: Potency [1] | Potency [2] | outcome [9] | Potency [5] | activity change, positive = activation [10] 6.86% [at 42.5 µM] | Potency [7] | Potency [8]
